Here are results for five molecules from PubChem BioAssay (Tox21).

Assay [1] is described as follows: A CellTox Green Cytotoxicity Assay to monitor cytotoxicity in HEK293 cells - 40 hour (AID 1224871). Note: potency is the fitted concentration of half-maximal effect; nearly all actives have a fitted effect of over 45% in size. Put shortly:
(§1)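 Real-time, in one plate: 600 HEK293 cells/well with dead-cell DNA dye, pinned compound after 5 h, 37 C incubation over 40 h; viable cells give no appreciable fluorescence.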

The nature of assay [2]: qHTS RealTime-Glo MT Cell Viability Assay in HEK293 cells - 40 hour (AID 1224874). For max response: % is set by controls: 0 for no effect and ±100 for the full control effect. Note: nearly all actives have a fitted effect of over 50% in size. Note: potency is the fitted concentration of half-maximal effect. The settings on record: RealTime-Glo luminescence; max response: stronger effect = lower value. Put shortly:
(§2)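 Kinetic, non-lysing viability readout. Seed HEK293 (600/well) with reagent, incubate 5 h at 37 C/5% CO2, pin 23 nL compound in DMSO, incubate at 37 C, read luminescence at 0, 8, 16, 24, 32, 40 h.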

Assay [3] can be described thus: A CellTox Green Cytotoxicity Assay to monitor cytotoxicity in HEK293 cells - 24 hour (AID 1224875). Note: series mostly up to about 77 µM; % is set by controls: 0 for no effect and ±100 for the full control effect; nearly all actives have a fitted effect of over 45% in size. Put shortly:
as §1

A short description of assay [4]: A CellTox Green Cytotoxicity Assay to monitor cytotoxicity in HepG2 cells - 16 hour (AID 1224876). Note: nearly all actives have a fitted effect of over 45% in size. Note: potency is the fitted concentration of half-maximal effect. The method, boiled down:
(§3)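 Cytotoxicity was tracked as dead-cell DNA fluorescence in HepG2 cells treated with test compounds at 37 C; each time-point value comes from one kinetic series spanning 0, 8, 16, 24, 32 and 40 h.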

Assay [5] is described as follows: qHTS RealTime-Glo MT Cell Viability Assay in HEK293 cells - 0 hour (AID 1224880). Note: top concentration of the series differs between compounds; % is set by controls: 0 for no effect and ±100 for the full control effect; nearly all actives have a fitted effect of over 45% in size. The method, boiled down: as §2
The nature of assay [6]: A CellTox Green Cytotoxicity Assay to monitor cytotoxicity in HepG2 cells - 0 hour (AID 1224882). Note: % is set by controls: 0 for no effect and ±100 for the full control effect; nearly all actives have a fitted effect of over 35% in size. The method, boiled down: as §3
Assay [7] is described as follows: A CellTox Green Cytotoxicity Assay to monitor cytotoxicity in HEK293 cells - 8 hour (AID 1224884). Note: % is set by controls: 0 for no effect and ±100 for the full control effect; nearly all actives have a fitted effect of over 35% in size. The method, boiled down: as §1
Assay [8] is described as follows: qHTS RealTime-Glo MT Cell Viability Assay in HEK293 cells - 24 hour (AID 1224886). Note: nearly all actives have a fitted effect of over 50% in size. Note: potency is the fitted concentration of half-maximal effect. The method, boiled down: (§4)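 Tox21 10K qHTS, HEK293, 600 cells/well, RealTime-Glo reagent co-dispensed with cells; 5 h preincubation, compound by pintool, 37 C, luminescence at 0–40 h.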
Assay [9] can be described thus: A CellTox Green Cytotoxicity Assay to monitor cytotoxicity in HEK293 cells - 16 hour (AID 1224888). Note: % is set by controls: 0 for no effect and ±100 for the full control effect; nearly all actives have a fitted effect of over 35% in size. Put shortly: as §1
Assay [10] in a line: qHTS RealTime-Glo MT Cell Viability Assay in HepG2 cells - 0 hour (AID 1224889). Note: % is set by controls: 0 for no effect and ±100 for the full control effect; nearly all actives have a fitted effect of over 50% in size. Put shortly: (§5)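 Cells + NanoLuc/prosubstrate dispensed (600 cells/well) → 5 h at 37 C/5% CO2 → compounds in DMSO transferred → 40 h incubation at 37 C, luminescence read at 0, 8, 16, 24, 32, 40 h.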
Assay [11] can be described thus: qHTS RealTime-Glo MT Cell Viability Assay in HepG2 cells - 40 hour (AID 1224870). Note: nearly all actives have a fitted effect of over 50% in size. Note: potency is the fitted concentration of half-maximal effect. Put shortly: (§6)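 HepG2 cells mixed with RealTime-Glo MT reagents (NanoLuc plus cell-permeant prosubstrate) were seeded at 600 cells/well, incubated 5 h at 37 C/5% CO2, then pinned with compounds in DMSO; nonlytic luminescence tracked viability during 40 h treatment.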
A short description of assay [12]: qHTS RealTime-Glo MT Cell Viability Assay in HEK293 cells - 16 hour (AID 1224872). Note: nearly all actives have a fitted effect of over 50% in size. Note: potency is the fitted concentration of half-maximal effect. The method, boiled down: as §4
Assay [13] in a line: A CellTox Green Cytotoxicity Assay to monitor cytotoxicity in HepG2 cells - 24 hour (AID 1224878). For Cytotoxicity: % is set by controls: 0 for no effect and ±100 for the full control effect. Note: nearly all actives have a fitted effect of over 45% in size. Note: potency is the fitted concentration of half-maximal effect. Put shortly: as §3
A short description of assay [14]: qHTS RealTime-Glo MT Cell Viability Assay in HepG2 cells - 32 hour (AID 1224877). Note: % is set by controls: 0 for no effect and ±100 for the full control effect; nearly all actives have a fitted effect of over 55% in size. Put shortly: as §5
The nature of assay [15]: A CellTox Green Cytotoxicity Assay to monitor cytotoxicity in HepG2 cells - 32 hour (AID 1224883). Note: nearly all actives have a fitted effect of over 50% in size. Note: potency is the fitted concentration of half-maximal effect. Put shortly: as §3
Assay [16] in a line: qHTS RealTime-Glo MT Cell Viability Assay in HepG2 cells - 16 hour (AID 1224885). Note: nearly all actives have a fitted effect of over 50% in size. Note: potency is the fitted concentration of half-maximal effect. The method, boiled down: as §5
A short description of assay [17]: qHTS RealTime-Glo MT Cell Viability Assay in HEK293 cells - 8 hour (AID 1224887). Note: nearly all actives have a fitted effect of over 50% in size. Note: potency is the fitted concentration of half-maximal effect. The method, boiled down:
as §2

A short description of assay [18]: qHTS RealTime-Glo MT Cell Viability Assay in HepG2 cells - 8 hour (AID 1224873). Note: % is set by controls: 0 for no effect and ±100 for the full control effect; nearly all actives have a fitted effect of over 55% in size. Put shortly:
as §6

Assay [19] in a line: A CellTox Green Cytotoxicity Assay to monitor cytotoxicity in HEK293 cells - 32 hour (AID 1224881). Note: % is set by controls: 0 for no effect and ±100 for the full control effect; nearly all actives have a fitted effect of over 40% in size. Put shortly:
as §1

The nature of assay [20]: A CellTox Green Cytotoxicity Assay to monitor cytotoxicity in HepG2 cells - 40 hour (AID 1224879). Note: potency is the fitted concentration of half-maximal effect; nearly all actives have a fitted effect of over 40% in size. Put shortly:
as §3

Unmarked numbers belong to inactive results. Results filed as inconclusive are left out. Activity calls are given as the source filed them. Calls come from the whole dose curve; as a rule, active = well fitted curve in the direction sought with a large enough effect in the repeat runs; inconclusive = weak or mixed curves; inactive = no such curve, though single readings can be large; an effect the other way counts as inactive or inconclusive.

Regarding `c1cc(N(CC2CO2)CC2CO2)ccc1Cc1ccc(N(CC2CO2)CC2CO2)cc1` (centres undefined), the Potency in assay [1] is 49 µM (active); in assay [2] it was 24.5 µM (active); in [8], 43.6 µM (active). Also, the Potency result in assay [3], in assay [4], in assay [5], in assay [6], in [7] and in [9] was “inactive” in each case. In addition, in assay [10], the Potency entry was “inactive”.
For the molecule `CC1(CN2CCC(n3c(=O)[nH]c4ccccc43)CC2)OCc2ccccc2-n2cccc21` (centres undefined), the Potency entry in assay [11], in assay [3], in [4], in assay [13], in [5] and in assay [6] was “inactive” in each case. The Potency result in [7], in assay [9] and in assay [10] was “inactive” each time. Further, the Potency is 10.7 µM (active) in [12], 19 µM (active) in assay [2] and 19 µM (active) in assay [8].
Turning to `CC(=O)Nc1ccc(C)cc1C`, the Potency result in assay [11], in [3], in [4], in assay [14], in assay [13] and in [5] was “inactive” in each case. The Potency entry in assay [6], in [15], in [7], in assay [16], in assay [8] and in [17] was “inactive” throughout. The Potency result in [9] and in assay [10] was “inactive” throughout. Besides, the max response in [2] was -0.695%.
As for `C/C=C(/C(=C/C)c1ccc(O)cc1)c1ccc(O)cc1`, the Potency result in [11], in assay [12], in assay [18], in [3], in assay [19] and in [6] was “inactive” in each case. Moreover, the Potency result in assay [7], in assay [16], in assay [17] and in [9] was “inactive” in each case. The Potency in assay [2] is 19 µM (active); in assay [4], 15.1 µM (active); in assay [13], 16.9 µM (active); in assay [15], 16.9 µM (active).
`CC(=O)NC1(c2cccc(F)c2)CCN(CC[C@@]2(c3ccc(Cl)c(Cl)c3)CN(c3ccccc3)C(=O)CO2)CC1`: the Potency is 43.8 µM (active) in assay [11]; 17.4 µM (active) in assay [12]; 17.4 µM (active) in assay [2]; 43.8 µM (active) in assay [20]; 43.8 µM (active) in [15]; 43.8 µM (active) in [16]. In addition, the Potency in assay [8] is 17.4 µM (active); in [17], 31 µM (active). The Potency result in assay [5], in [6], in [7], in assay [9] and in [10] was “inactive” in each case.
